# Records with an inconclusive call do not appear. Calls of active or inactive are those of the source. Calls come from the whole dose curve; as a rule, active = well fitted activation curve with a large enough effect in the signal ratio in the repeat runs (not every such curve was filed as active); inconclusive = weak or mixed curves; inactive = flat fitted curve, though single readings scatter; the % refers to the signal ratio. Residues, ends and D or L forms follow the SMILES beside them.
# Test: qHTS assay to identify small molecule agonists of the TGF-beta/Smad signaling pathway (AID 1346859)
# Conditions: SBE-bla HEK293T, TGF-beta/Smad beta-lactamase reporter, 5 h; series mostly up to 76.8 µM
# From the text: U.S. Tox21 Program National Center for Advancing Translational Sciences [NCATS] NIH Chemical Genomics Center [NCGC] U.S. Environmental Protection Agency [EPA] National Institutes of Environmental Health Sciences [NIEHS] National Toxicology Program [NTP] U.S. Food and Drug Administration [FDA] Tox21 Assay Overview: Transforming growth factor beta (TGF-beta) superfamily consists of a large number of structurally related dimeric proteins that act as hormones or local mediators in regulating a wide range of biological functions. This superfamily includes TGF-betas themselves, the bone morphogenetic proteins (BMPs) and the activins. These ligands induce oligomerization of serine/threonine receptor kinases and phosphorylate the cytoplasmic signaling molecules of Smad protein family. CellSensor SBE-bla HEK 293T cell line (Life Technologies, Carlsbad, CA), responsive to TGF-beta was used to screen Tox21 10K compound library for identification of agonists/antagonists of the Smad signaling pathway. This cell line contains a beta-lactamase reporter gene under control of the Smad binding element (SBE) stably integrated into HEK 293T cells.
# Tox21 Assay Protocol Summary: SBE-bla HEK 293T cells were dispensed at 4,000/well in 6 uL of assay medium into black wall/clear-bottom 1536-well plates using a Multidrop Combi (ThermoFisher Scientific, Waltham, MA) dispenser. After the assay plates were incubated at 37 C and 5% CO2 for an overnight, 23 nL of compounds dissolved in DMSO, positive controls or DMSO only was transferred to the assay plate by a Pintool station (Kalypsys, San Diego, CA). The assay plates were incubated at 37 C and 5% CO2 for 5 hr. One uL of LiveBLAzer B/G FRET substrate (Life Technologies) was added using a Flying Reagent Dispenser (Aurora Discovery, San Diego, CA) and the plates were incubated at room temperature for 2 hr. Fluorescence intensity (405 nm excitation, 460 nm and 530 nm emissions) was measured using an Envision plate reader (PerkinElmer, Shelton, CT).
row,SMILES,outcome
1,Cc1ccc(S(=O)(=O)NC(=O)NN2CCCCCC2)cc1,inactive
2,CC(=O)OCC(COC(C)=O)OC(C)=O,inactive
3,Cc1cn([C@H]2C[C@H](N=[N+]=[N-])[C@@H](CO)O2)c(=O)[nH]c1=O,inactive
4,O=C(O)c1[nH]n(-c2ccc(S(=O)(=O)O)cc2)c(=O)c1N=Nc1ccc(S(=O)(=O)O)cc1,inactive
5,CC(C)(Oc1ccc(C2CC2(Cl)Cl)cc1)C(=O)O (stereo not given),inactive
6,O=C(O)C(=O)O,inactive
7,O=S(=O)(O)NC1CCCCC1,inactive
8,O=C1NC(=O)c2ccccc21,inactive
9,Cn1c(=O)c2[nH]cnc2n(C)c1=O,inactive
10,CCCNC(=O)NS(=O)(=O)c1ccc(Cl)cc1,inactive
11,OCCc1ccccc1,inactive
12,O=NO,inactive
13,Cc1ccc(C)c(OCCCC(C)(C)C(=O)O)c1,inactive
14,O=C1CN(/N=C/c2ccc([N+](=O)[O-])o2)C(=O)N1,inactive
15,Oc1ccc(/C=C/c2cc(O)cc(O)c2)cc1,inactive
16,O=c1cc[nH]c(=S)[nH]1,inactive
17,NC(N)=O,inactive
18,Nc1ccc(O)c(C(=O)O)c1,inactive
19,CC(O)CO (stereo not given),inactive
20,NS(=O)(=O)c1cc(C(=O)O)c(NCc2ccco2)cc1Cl,inactive

row,SMILES,outcome
1,c1ccc2[nH]ccc2c1,inactive
2,C[C@]12C=CC(=O)C=C1CC[C@@H]1[C@@H]2[C@@H](O)C[C@@]2(C)[C@H]1CC[C@]2(O)C(=O)CO,inactive
3,Cc1ccc(O)cc1,inactive
4,COc1ccc2[nH]cc(CCNC(C)=O)c2c1,inactive
5,O=C(O)/C=C\C(=O)O,inactive
6,CNC[C@H](O)c1cccc(O)c1,inactive
7,COC(=O)[C@H](Cc1ccccc1)NC(=O)[C@@H](N)CC(=O)O (H-Asp-Phe-OMe),inactive
8,C1N2CN3CN1CN(C2)C3,inactive
9,NC(=O)NC1NC(=O)NC1=O (stereo not given),inactive
10,NC(=O)c1ccccc1O,inactive
11,C/C=C/c1ccc(OC)cc1,inactive
12,O=C(O)CCCCCCCC(=O)O,inactive
13,CC(=O)Nc1nnc(S(N)(=O)=O)s1,inactive
14,O=C(c1ccccc1)C(O)c1ccccc1 (stereo not given),inactive
15,OC(Cn1cncn1)(Cn1cncn1)c1ccc(F)cc1F,inactive
16,O=C(c1ccccc1)c1ccccc1,inactive
17,Cc1cc(=O)[nH]c(=S)[nH]1,inactive
18,O=C(O)c1cccc([N+](=O)[O-])c1,inactive
19,CCCCCCCCCCCCCCCC(=O)O,inactive
20,Nc1ccn([C@H]2CC[C@@H](CO)O2)c(=O)n1,inactive

# Source: PubChem BioAssay (Tox21)
